The structures appear in SMILES notation. Results filed as inconclusive are left out. Calls of active or inactive are those of the source. Rule for the calls, unless noted: active = hit-call score of the fitted dose curve at least 0.9, where 1 is the maximum; inconclusive = response in the unintended direction; inactive = score below 0.9.

Test [1] concerns the target PGR (gene 5241) (UniProt P06401). The experiment in a line: TOX21_PR_BLA_Followup_Agonist_ratio: Tox21 HEK293 Progesterone Receptor (PR) Agonism Beta-lactamase Follow-Up Assay, Ratio (AID 2283933). The gist of the method: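 Beta-lactamase reporter readout: ratio of cleaved (ch2) to uncleaved (ch1) substrate after 2 h room-temperature loading, following 16 h compound exposure at 37C. Cells were PR-UAS-bla HEK293T in 2% charcoal-stripped FBS medium. Viability was multiplexed by CellTiter-Glo.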

For test [2] the target is unchanged. Kind of test: TOX21_PR_BLA_Followup_Antagonist_ratio: Tox21 HEK293 Progesterone Receptor (PR) Antagonism Beta-lactamase Follow-Up Assay, Ratio (AID 2283934).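 Note: PR-UAS-bla HEK293T cells stimulated with 1 nM R5020 agonist for 16 hr.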 The gist of the method: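 Readout is the blue/green (ch2/ch1) substrate cleavage ratio after 2 hours at room temperature, following 16 hr co-treatment of PR-bla HEK293T cells with compound and 1nM promegestone. Multiplexed CellTiter-Glo viability flags cytotoxicity; DMSO baseline.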

The nature of test [3]: TOX21_PR_BLA_Followup_Agonist_viability: Viability Assessment in the Tox21 HEK293 Progesterone Receptor (PR) Agonism Beta-lactamase Follow-Up Assay (AID 2283935).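 Note: signal loss means lower viability so actives are cytotoxic.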 Summed up: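 Run multiplexed with the beta-lactamase FRET read, this endpoint measures ATP by CellTiter-Glo luminescence (30 min, room temperature). PR-UAS-bla HEK293T cells received compound 6 hr after plating and were then incubated 16 hr at 37C in 2% stripped serum.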

A short description of test [4]: TOX21_PR_BLA_Followup_Antagonist_viability: Viability Assessment in the Tox21 HEK293 Progesterone Receptor (PR) Antagonism Beta-lactamase Follow-Up Assay (AID 2283936).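 Note: cells exposed to compound with R5020 agonist for 16 h; hits lower the luminescence signal meaning cytotoxicity.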 The gist of the method: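 PR-UAS-bla HEK293T cells in medium with 2% charcoal-stripped FBS were treated with compounds plus R5020 for 16 hr at 37C. After the beta-lactamase read, CellTiter-Glo was added to the same wells and luminescence read after 30 min at room temperature.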

In test [5] the target is PGR (gene 5241) (UniProt P06401). The experiment in a line: TOX21_PR_LUC_Followup_Agonist: Tox21 HEK293 Progesterone Receptor (PR) Agonism Luciferase Follow-Up Assay (AID 2283937; active = hit-call score of the fitted dose curve at least 0.9, where 1 is the maximum; inactive = score below 0.9). The gist of the method: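 Agonism scored as luciferase induction over DMSO, read by ONE-Glo after 30 min at RT. Compounds were incubated 16 h at 37C on HEK293-PR-A-luc cells (3,000/well, pre-plated 5 h) previously grown 5 days in charcoal-stripped serum.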

Test [6] has the same target. The experiment in a line: TOX21_PR_LUC_Followup_Antagonist: Tox21 HEK293 Progesterone Receptor (PR) Antagonism Luciferase Follow-Up Assay (AID 2283938).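 Note: curve fitted upward as signal gain over DMSO baseline despite antagonist label.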 The gist of the method: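 Cells are grown 5 days in charcoal-stripped-FBS assay medium, plated, left 5 h, then dosed with compound and incubated 16 h. ONE-Glo reagent is added and luminescence read after 30 min.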
Test [7] deals with Thyroid hormone receptor alpha (Rattus norvegicus) + Thyroid hormone receptor beta (Rattus norvegicus) (UniProt P18113+P63059). The experiment in a line: TOX21_TR_LUC_GH3_Antagonist_Followup: Tox21 GH3 Thyroid Hormone Receptor Antagonism Luciferase Follow-Up Assay (AID 2283942). The gist of the method: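 Loss of T3-driven (1.0 nM final) reporter activity in GH3 cells was read by ONE-Glo luminescence after 24 h incubation at 37C; 15-point compound series spanned 92 uM to 5nM final, 1,500 cells/well.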

In the next test the target is THRA (gene 7067) (UniProt P10827). The experiment in a line: TOX21_TRA_COA_Antagonist_Followup_ratio: Tox21 Thyroid Hormone Receptor alpha Antagonism through Coactivator Recruitment Follow-Up Assay, Ratio (AID 2283953). Summed up: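 GST-TRα LBD 2.5 nM, BSA 0.10%, + cpd; then FITC-SRC-2 peptide 200 nM + Tb-anti-GST Ab 2 nM. TR-FRET ratio 520/495 nm. Norm: DMSO = 0%, T3 = 100%.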

Test [8] is described as follows: TOX21_TRB_BLA_Antagonist_Followup_viability: Viability Assessment in the Tox21 Thyroid Hormone Receptor beta Antagonism Beta-lactamase (BLA) Follow-Up Assay (AID 2283961). The gist of the method:
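TRβ-bla HEK293T (human TRβ LBD fused to GAL4 DBD), 3,000 cells/well, 2% charcoal-stripped FBS, phenol red-free medium; 18 h compound exposure, 37C; CellTiter-Glo 30 min RT; luminescence, loss-of-signal readout.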

Test [9] has as its target Retinoic acid receptor RXR-alpha (Homo sapiens) (UniProt P19793). The experiment in a line: TOX21_TR_RXR_BLA_Antagonist_Followup_ratio: Tox21 Thyroid Hormone Receptor beta Retinoid X Receptor alpha (RXRa) Antagonism Beta-lactamase (BLA) Follow-Up Assay, Ratio (AID 2283972). Summed up:
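HEK293T RXRa-bla, 2% charcoal-stripped FBS medium, 16 h compound exposure at 37C, qHTS 11 conc x3. CCF4 FRET ratio ch2/ch1 (460:530), DMSO = baseline, loss-of-signal fit.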

The nature of test [10]: TOX21_TR_RXR_BLA_Antagonist_Followup_viability: Viability Assessment in the Tox21 Thyroid Hormone Receptor beta Retinoid X Receptor alpha (RXRa) Antagonism Beta-lactamase (BLA) Follow-Up Assay (AID 2283979). Summed up: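 Follow-up compounds (11 concentrations, triplicate) were incubated 16 h at 37C/5% CO2 with HEK293T RXRa-bla cells seeded at 2,500/well in charcoal-stripped-serum medium. ATP content by CellTiter-Glo luminescence gave viability; curves fitted in both directions against DMSO.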

A short description of test [11]: CCTE_Harrill_HTTr_Viability_MCF7: CCTE's 6-hour Cell Viability Assessment for the High-Throughput Transcriptomics (HTTr) Platform, in MCF-7 cells cultured in DMEM + 10% fetal bovine serum, Harrill Lab (AID 2284010; active = hit-call score of the fitted dose curve at least 0.9, where 1 is the maximum; inactive = score below 0.9). Summed up:
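Propidium iodide exclusion, imaged by high-content analysis, gauged viability after a six-hour exposure across eight concentrations. Cells were MCF-7 grown in DMEM with 10% fetal bovine serum; fits run in both directions against DMSO.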

Test [12] can be described thus: CCTE_Harrill_HTTr_Apoptosis_MCF7: CCTE's 6-hour Apoptosis Assessment for the High-Throughput Transcriptomics (HTTr) Platform, in MCF-7 cells cultured in DMEM + 10% fetal bovine serum, Harrill Lab (AID 2284011; active = hit-call score of the fitted dose curve at least 0.9, where 1 is the maximum; inactive = score below 0.9). Summed up: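 MCF-7 (DMEM + 10% FBS), 384-well; 8-pt dilution series, 6 h chemical exposure; caspase-3/7 activation via CellEvent Caspase 3/7 Green, HCI; bidirectional fit vs DMSO.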

The nature of test [13]: CCTE_Harrill_HTTr_CellCount_MCF7: CCTE's Cell Proliferation Assessment for the High-Throughput Transcriptomics (HTTr) Platform, Harrill Lab (AID 2284012).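 Note: cells exposed to compound for six hours; intended direction is loss of nuclei count meaning fewer cells.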 The gist of the method: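 Cell count from high-content imaging of Hoechst-labeled nuclei serves as viability/growth readout. Chemicals were applied to MCF-7 cells in eight concentrations for six hours, with fitting in both directions relative to DMSO.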

The next test deals with THRB (gene 7068) (UniProt P10828). Kind of test: TOX21_TRB_COA_Antagonist_Followup_ratio: Tox21 Thyroid Hormone Receptor beta Antagonism through Coactivator Recruitment Follow-Up Assay, Ratio (AID 2283967). Summed up: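 Coactivator recruitment to the GST-tagged TRb ligand-binding domain (5.0 nM) was read as the 520/495 nm TR-FRET ratio, using 200 nM fluorescein SRC-2 peptide and 2 nM terbium anti-GST. Scaled between DMSO and T3 wells; loss of signal fitted.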

A short description of test [14]: TOX21_PR_LUC_Followup_Antagonist_viability: Viability Assessment in the Tox21 HEK293 Progesterone Receptor (PR) Antagonism Luciferase Follow-Up Assay (AID 2283940). The gist of the method: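 Viability counter-readout: cellular ATP measured by luciferase luminescence after 16 h compound exposure at 37C of HEK293-PR-A-luc cells, which had been cultured in charcoal-stripped serum and seeded 5 h beforehand.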

Test [15] is described as follows: TOX21_PR_LUC_Followup_Agonist_viability: Viability Assessment in the Tox21 HEK293 Progesterone Receptor (PR) Agonism Luciferase Follow-Up Assay (AID 2283941).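 Note: loss of signal means cytotoxicity so actives lower viability.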 Summed up:
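Cytotoxicity counter-readout in the PR-A luciferase reporter line HEK293, with 16 h compound exposure at 37C after cells were cultured in charcoal-stripped serum. Cellular ATP quantified by CellTiter-Glo luminescence.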

Chain of PGR (gene 5241) (P06401 whole entry, looked up): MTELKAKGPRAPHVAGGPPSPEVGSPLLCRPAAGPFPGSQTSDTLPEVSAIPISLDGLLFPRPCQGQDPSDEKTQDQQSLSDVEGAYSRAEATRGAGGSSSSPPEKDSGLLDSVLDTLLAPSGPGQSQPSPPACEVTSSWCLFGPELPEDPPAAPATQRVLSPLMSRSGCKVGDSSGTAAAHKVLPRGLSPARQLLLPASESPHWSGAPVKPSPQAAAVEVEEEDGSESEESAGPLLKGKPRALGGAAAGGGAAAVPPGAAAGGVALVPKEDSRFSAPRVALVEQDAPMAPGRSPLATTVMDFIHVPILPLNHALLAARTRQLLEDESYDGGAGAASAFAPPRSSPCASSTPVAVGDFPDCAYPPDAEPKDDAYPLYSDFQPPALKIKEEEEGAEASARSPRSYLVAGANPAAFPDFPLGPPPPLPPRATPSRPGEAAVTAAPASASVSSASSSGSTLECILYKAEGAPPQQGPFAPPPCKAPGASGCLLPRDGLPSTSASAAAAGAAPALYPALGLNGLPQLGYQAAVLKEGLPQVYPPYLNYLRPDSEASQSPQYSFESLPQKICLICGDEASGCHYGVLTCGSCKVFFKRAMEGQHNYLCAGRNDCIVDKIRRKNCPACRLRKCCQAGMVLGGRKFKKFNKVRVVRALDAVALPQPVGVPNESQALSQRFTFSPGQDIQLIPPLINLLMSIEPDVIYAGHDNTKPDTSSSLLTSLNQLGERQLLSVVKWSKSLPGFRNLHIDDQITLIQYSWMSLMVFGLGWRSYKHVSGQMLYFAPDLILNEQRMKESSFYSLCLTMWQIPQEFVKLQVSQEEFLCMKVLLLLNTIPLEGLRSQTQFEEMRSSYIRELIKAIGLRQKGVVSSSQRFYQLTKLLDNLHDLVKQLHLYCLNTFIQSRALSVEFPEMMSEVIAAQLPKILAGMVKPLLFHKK
Chain of Retinoic acid receptor RXR-alpha (Homo sapiens) (P19793 whole entry, looked up): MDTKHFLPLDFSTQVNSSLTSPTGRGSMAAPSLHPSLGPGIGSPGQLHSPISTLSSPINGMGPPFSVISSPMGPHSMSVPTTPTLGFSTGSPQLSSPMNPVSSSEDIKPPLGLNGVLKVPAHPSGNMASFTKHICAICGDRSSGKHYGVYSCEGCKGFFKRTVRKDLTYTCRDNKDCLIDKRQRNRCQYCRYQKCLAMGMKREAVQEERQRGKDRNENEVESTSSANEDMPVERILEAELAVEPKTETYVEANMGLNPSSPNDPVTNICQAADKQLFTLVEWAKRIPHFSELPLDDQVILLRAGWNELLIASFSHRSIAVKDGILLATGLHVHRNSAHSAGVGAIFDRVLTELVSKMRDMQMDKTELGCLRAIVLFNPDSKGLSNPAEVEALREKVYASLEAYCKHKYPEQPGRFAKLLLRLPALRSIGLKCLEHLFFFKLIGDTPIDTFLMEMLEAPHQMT
Chain of THRB (gene 7068) (P10828 whole entry, looked up, the tested form may be a part): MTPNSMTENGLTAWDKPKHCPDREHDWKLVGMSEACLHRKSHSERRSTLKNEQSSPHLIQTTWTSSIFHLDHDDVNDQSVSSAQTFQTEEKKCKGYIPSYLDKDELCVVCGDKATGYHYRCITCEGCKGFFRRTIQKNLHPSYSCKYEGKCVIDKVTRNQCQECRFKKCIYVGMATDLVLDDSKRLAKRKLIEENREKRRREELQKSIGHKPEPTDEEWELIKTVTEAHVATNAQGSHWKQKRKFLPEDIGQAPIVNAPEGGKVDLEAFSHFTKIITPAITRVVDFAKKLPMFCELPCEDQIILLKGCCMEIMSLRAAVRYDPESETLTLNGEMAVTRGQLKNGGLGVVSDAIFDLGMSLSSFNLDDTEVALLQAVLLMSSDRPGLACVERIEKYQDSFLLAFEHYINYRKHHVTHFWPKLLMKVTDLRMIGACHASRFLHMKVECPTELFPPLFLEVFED
Chain of THRA (gene 7067) (P10827 whole entry, looked up, the tested form may be a part): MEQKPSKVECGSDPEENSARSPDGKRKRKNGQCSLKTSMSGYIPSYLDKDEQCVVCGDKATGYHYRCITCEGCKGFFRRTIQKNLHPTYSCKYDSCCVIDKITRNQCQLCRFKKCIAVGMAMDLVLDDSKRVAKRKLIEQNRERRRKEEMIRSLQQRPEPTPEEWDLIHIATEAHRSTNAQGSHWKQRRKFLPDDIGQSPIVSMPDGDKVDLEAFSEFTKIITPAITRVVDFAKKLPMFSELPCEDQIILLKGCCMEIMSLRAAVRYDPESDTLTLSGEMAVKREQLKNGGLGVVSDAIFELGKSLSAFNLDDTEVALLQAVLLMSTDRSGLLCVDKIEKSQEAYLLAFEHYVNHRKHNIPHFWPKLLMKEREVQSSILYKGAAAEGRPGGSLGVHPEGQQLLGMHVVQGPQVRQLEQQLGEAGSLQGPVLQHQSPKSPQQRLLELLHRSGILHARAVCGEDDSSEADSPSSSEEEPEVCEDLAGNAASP

As to `CC1(C)OC(=O)Nc2ccc(Br)cc21`, the result (with PGR (gene 5241) [1]; in the test with PGR (gene 5241) [2]; in [3]; in [4]; in the test with PGR (gene 5241) [5]; with PGR (gene 5241) [6]) was inactive.
For the molecule `CCCC(=O)OCOC(=O)C1=C(C)NC(C)=C(C(=O)OC)C1c1cccc(Cl)c1Cl` (centres undefined), the result (in the test with PGR (gene 5241) [1]; with PGR (gene 5241) [2]; in [3]; in test [4]; with PGR (gene 5241) [5]; with PGR (gene 5241) [6]) was inactive.
With `COc1ccc2c(c1)N(C[C@H](C)CN(C)C)c1ccccc1S2`, in [7], the concentration at half-maximal activity (AC50) (commonly the concentration giving half of the maximal activity seen) is 2790 nM (active). For the same molecule, the result (with THRA (gene 7067); in test [8]; in test [9]; in test [10]) was inactive.
Turning to `O=C(c1ccccc1)c1ccc(O)cc1`, the outcome in [11], in test [12] and in [13] was inactive.
Consider `COC(=O)Nc1nc2ccc(S(=O)c3ccccc3)cc2[nH]1` (centres undefined), for which the result (in [7]; in the test with THRA (gene 7067); in test [8]; with THRB (gene 7068); in [9]; in [10]) was inactive. The outcome in [11], in test [12] and in [13] was inactive.
Consider `C/C=C1\C(=O)C[C@H]2[C@@H]3CCC4=CC(=O)CC[C@]4(C)[C@H]3CC[C@]12C`, for which the call (in test [3]; in the test with PGR (gene 5241) [6]; in [14]; in test [15]) was inactive.
For the molecule `CCCOc1ccc2c(c1)CC[C@@H]1[C@@H]2CC[C@]2(C)C(OC)CC[C@@H]12` (some centres undefined), the result (with PGR (gene 5241) [1]; in test [3]; in test [4]; with PGR (gene 5241) [5]; in the test with PGR (gene 5241) [6]) was inactive. For the same molecule, the AC50 with PGR (gene 5241) [2] is 12800 nM (active).
With `O=C(O)c1cccnc1Nc1cccc(C(F)(F)F)c1`, the result (in test [7]; with THRA (gene 7067); in test [8]; with THRB (gene 7068); in [9]; in [10]) was inactive.
As to `CC(=O)OCC(=O)[C@H]1CC[C@H]2[C@@H]3CCC4=CC(=O)CC[C@]4(C)[C@H]3CC[C@]12C`, the results for the AC50 with PGR (gene 5241) [1] and in the test with PGR (gene 5241) [5] were 844 nM (active) and 29.7 nM (active), respectively. For the same molecule, the result (in the test with PGR (gene 5241) [2]; in [3]; in [4]; with PGR (gene 5241) [6]; in [14]; in [15]) was inactive. Moreover, the outcome (in [7]; in the test with THRA (gene 7067); with THRB (gene 7068); in [10]) was inactive.
For the molecule `CCC(=O)Oc1ccc2c(c1)CC[C@@H]1[C@@H]2CC[C@@]2(C)[C@H]1C[C@@H](OC(=O)CC)[C@@H]2OC(=O)CC`, the result (with PGR (gene 5241) [1]; in test [3]; in [4]; in the test with PGR (gene 5241) [6]; in test [14]; in test [15]) was inactive. In addition, the concentration at half-maximal activity (AC50) is 2810 nM (active) with PGR (gene 5241) [2] and 16800 nM (active) with PGR (gene 5241) [5].
With `C[C@]12CCC(=O)C=C1CC[C@@H]1[C@@H]2[C@@H](O)C[C@@]2(C)[C@H]1CC[C@]2(O)C(=O)CO`, the outcome (in the test with PGR (gene 5241) [1]; in the test with PGR (gene 5241) [2]; in [3]) was inactive. For the same molecule, the AC50 with PGR (gene 5241) [5] was 1300 nM (active).
For the molecule `CC(=O)OCC(=O)[C@@]1(O)[C@H](C)C[C@H]2[C@@H]3CCC4=CC(=O)C=C[C@]4(C)[C@@]3(F)[C@@H](O)C[C@@]21C`, the outcome (with PGR (gene 5241) [2]; in test [3]; in [4]; in the test with PGR (gene 5241) [6]; in test [14]) was inactive.

Source of the values: PubChem BioAssay (EPA / NIEHS).
